Source: PubChem BioAssay
Hits are enriched below; roughly 3.2% of the tested compounds scored in any of these assays.
GLP1R inv ag: qHTS of GLP-1 Receptor Inverse Agonists (Inhibition Mode) | Glucagon-like peptide 1 receptor (Homo sapiens), P43220 | HEK293 GLP-1R CRE-luciferase, luminescence, 24 h; GLP-1R form is constitutively active | Potency, µM (highest dose often 38.3 µM), most hits filed as inhibitors | 1.6% of 410,000 active | AID 624417, 2012; further: nearly all actives have a fitted effect of over 55% in size
Target sequence (P43220 whole entry, looked up): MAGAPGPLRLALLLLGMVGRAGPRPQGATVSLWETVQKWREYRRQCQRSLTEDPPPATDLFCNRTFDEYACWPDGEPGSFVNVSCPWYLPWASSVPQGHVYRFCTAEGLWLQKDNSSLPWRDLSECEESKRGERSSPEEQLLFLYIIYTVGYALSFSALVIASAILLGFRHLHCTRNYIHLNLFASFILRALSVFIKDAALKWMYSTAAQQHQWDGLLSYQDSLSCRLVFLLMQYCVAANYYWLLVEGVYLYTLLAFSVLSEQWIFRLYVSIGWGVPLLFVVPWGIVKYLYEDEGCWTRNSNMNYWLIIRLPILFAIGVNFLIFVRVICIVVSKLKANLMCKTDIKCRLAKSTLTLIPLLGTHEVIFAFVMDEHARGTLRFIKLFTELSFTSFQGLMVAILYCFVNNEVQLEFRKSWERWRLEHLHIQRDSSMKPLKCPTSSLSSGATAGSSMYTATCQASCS
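GLP-1R inverse agonism mode: basal reporter luminescence in engineered HEK293 cells measured after one day of compound exposure at 37 deg C, with a 12 min room-temperature detection step.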
GLP-1R agonist: qHTS of GLP-1 Receptor Agonists. 0.007% of 380,000 active. AID 624172, 2012. Glucagon-like peptide 1 receptor (Homo sapiens), P43220. Potency, µM (doses to about 45.6 µM), actives largely listed as activators. HEK293 GLP-1R CRE-luciferase, luminescence, 4-6 h; cells express a hypersensitive GLP-1R form
GLP1R cytotox: qHTS of GLP-1 Receptor Inverse Agonists: Cytotox Screen; HEK293 cAMP-luciferase reporter cells, luminescence, 24 h; Potency, µM (series often up to 38.3 µM), actives largely listed as inhibitors; 0.13% of 410,000 active; AID 624418, 2012;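 further: loss of luciferase light is scored as toxicity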
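Compound-treated cells are incubated 24 hr at 37 deg C under 5% CO2 after a 12 hour attachment period, then luciferase detection reagent is added and luminescence is measured following 12 min at room temperature; lowered signal indicates toxicity.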
ClpP mod: qHTS Assay for Activators of ClpP. ATP-dependent Clp protease proteolytic subunit (Bacillus subtilis (strain 168)), P80244. purified B. subtilis ClpP, FRET peptide cleavage, 20 min. Potency, µM (doses to about 57.5 µM). 1.9% of 340,000 active. AID 651965, 2013; active means well fitted falling curve with a large enough effect; inconclusive means small, poorly fitted or top-dose-only effect; inactive means no such curve, though single readings can be large or run the other way; further: the source files actives as falling curves though it sought activators and does not explain the sign; nearly all actives have a fitted effect of over 65% in size
Target sequence (P80244 whole entry, looked up): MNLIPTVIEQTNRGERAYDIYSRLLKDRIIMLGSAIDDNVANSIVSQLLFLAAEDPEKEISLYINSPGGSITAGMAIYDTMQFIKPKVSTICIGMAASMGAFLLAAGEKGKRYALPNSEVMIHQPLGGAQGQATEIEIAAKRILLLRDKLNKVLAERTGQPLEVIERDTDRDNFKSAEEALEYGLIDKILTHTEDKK
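FRET quenching reversal measured ClpP activation: 10 microg/mL B. subtilis ClpP at pH 8 with the FRET-FV decapeptide, read at 430 nm after 320 nm excitation. The 20-min minus 0-min signal was scaled between DMSO/no-enzyme wells and ADEP (5.8 microM final).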
Numbers stand for hits; – = inactive; ? = inconclusive; · = no result given. Unless noted, the call rests on the fitted dose curve; in most records, active means well fitted curve in the direction sought with a large enough effect; inconclusive means small, poorly fitted or top-dose-only effect, or another doubt; inactive means no such curve, though single readings can be large; an effect the other way counts as inactive or inconclusive.

SMILES | GLP1R inv ag | GLP-1R agonist | GLP1R cytotox | ClpP mod
Cc1cccc(CNC(=O)c2oc3c(c2C)-c2nn(Cc4cccc(Cl)c4)cc2CC3)c1 | ? | · | – | –
O=C(Cc1ccc([N+](=O)[O-])cc1)Nc1nnc(C2CC2)s1 | – | – | – | 25.1µM
COc1ccc2oc(=Nc3ccc(C(=O)O)cc3)c(C(=O)NCc3ccco3)cc2c1 | – | – | – | –
CSc1ccc(CN(C)C(=O)c2cccc(S(=O)(=O)N3CCN(Cc4ccccc4)CC3)c2)cc1 | 11.2µM | – | – | –
COc1ccccc1CCNC(=O)CCc1c(C)c2cc3c(C)coc3c(C)c2oc1=O | – | · | – | ?
CCC(C)C(NC(N)=O)C(=O)Nc1ccc(C)c(Cl)c1 (centres undefined) | – | – | – | 28µM
COc1ccc(OC)c(NC(=O)CNC(=O)c2cccs2)c1 | ? | – | – | –
CCOC(=O)c1ccc(N2C(=O)c3[nH]nc(-c4ccc(C)cc4)c3C2c2cccc(F)c2)cc1 (centres undefined) | 10µM | – | – | –
Cc1ccccc1NC(=O)c1c([N+](=O)[O-])c(C(C)(C)C)nn1C | ? | – | – | –
Oc1c(CN2CCOCC2)cc(CN2CCOCC2)c(O)c1O | – | – | – | ·
CN(C)CCNc1nc(-c2ccco2)c2c(c1C#N)CC(C)(C)OC2 | – | – | – | ?
COc1ccccc1C(=O)NNC1=C(C(=O)C(F)(F)F)CCC1 | ? | – | – | –
CC(=O)N1CCCc2cc(S(=O)(=O)NCc3ccc(N(C)C)cc3)ccc21 | – | · | – | –
O=C(Cc1ccc(Cl)cc1)Nc1cccc(-c2nnc(-c3ccco3)o2)c1 | – | – | – | ?
CCCNC(=O)NS(=O)(=O)c1cnccc1Sc1ccc(Cl)cc1 | – | – | – | –
CCCCn1c(SCC(=O)N2c3ccccc3Sc3ccccc32)nc2c1c(=O)n(C)c(=O)n2C | 11µM | – | – | –
CC(C)(C)n1nnnc1C(c1cccs1)N(Cc1ccc(Cl)cc1)CC1CCCO1 (centres undefined) | 5µM | – | – | –
Cn1cc(CN2CCCCC2CO)c(-c2ccc(Oc3ccccc3)cc2)n1 (centres undefined) | 10µM | – | – | ·
Cc1cc(C(=O)NCCC(c2ccccc2)c2ccccc2)c(C)o1 | 8.9µM | – | – | –
Cc1ccc(N(C)C(=O)Cn2ncc3c([nH]c4ccccc43)c2=O)cc1C | – | · | – | –
O=c1[nH]ncc(N2CCN(C(c3ccccc3)c3ccccc3)CC2)c1Cl | 12.6µM | – | – | 28.2µM
CCc1ccccc1NS(=O)(=O)c1ccc2c(c1)CC(=O)N2 | – | – | – | –
O=C(N/N=C/c1cn(-c2ccccc2)nc1-c1cccs1)c1ccc(Cl)cc1 | 6.3µM | – | – | 32µM
CC(=O)c1ccc(OCC(=O)Nc2ccccc2N2CCCC2)cc1 | – | – | – | –
COc1ccc(CCNC(=O)c2ccc3c(c2)nc2n3CCCCC2)cc1OC | – | · | – | –
SMILES | GLP1R inv ag | GLP-1R agonist | GLP1R cytotox | ClpP mod
CCOc1ccc(-c2nnn(CC(=O)c3cc(OC)ccc3OC)n2)cc1 | – | – | – | 32µM
O=C(Nc1ccccc1)c1cc(C2CCCCN2S(=O)(=O)Cc2cccc(C(F)(F)F)c2)on1 (centres undefined) | ? | – | – | –
Cc1ccccc1CSc1cn(CC(=O)N2CCCCC2)c2ccccc12 | ? | · | – | –
CCCCCCCCCCCCCCCC[N+](C)(C)CCl | 3.5µM | – | ? | –
O=C1CC(SC(=Nc2ccccc2)Nc2ccccc2)C(=O)N1c1cccc(Cl)c1 (centres undefined) | 5µM | – | ? | –
O=C(Nc1cc(S(=O)(=O)N2CCCCC2)ccc1Cl)c1ccccc1NS(=O)(=O)c1ccc(F)cc1 | 2.8µM | – | ? | ?
COc1cccc(-c2cc(C(F)(F)F)n3nc(N)nc3n2)c1 | – | – | – | ?
COc1cccc(C(=O)Nc2nc(-c3ccc(S(=O)(=O)N4CCOCC4)cc3)cs2)c1 | ? | – | – | ?
COc1ccc(C2/C=C\CN(C(=O)Nc3ccc(C(F)(F)F)cc3)CC(=O)N2Cc2ccc(F)cc2)cc1 (centres undefined) | 11µM | – | – | –
NC(N)=NN=C(c1ccc(F)cc1)c1ccc(C(F)(F)F)cc1 | 1.1µM | – | ? | –
Clc1cccc(Cl)c1CSc1cc2c(nn1)-c1ccccc1CC2 | – | – | – | –
O=C(CN1c2ccccc2Sc2ccccc21)N/N=C/c1ccc(Cl)cc1Cl | – | – | – | –
O=C(Nc1ccc2nc(SCC(=O)N3CCc4ccccc43)sc2c1)c1cccc(Cl)c1 | – | · | – | ?
O=C(Nc1ncn[nH]1)c1ccc(Cl)c(S(=O)(=O)Nc2ccc(Cl)cc2)c1 | – | – | – | 31.6µM
Cc1ccccc1C(=O)N1CCN(C(c2ccccc2)c2ccccc2)CC1 | 8.91µM | – | – | –
CCOc1ccc(S(=O)(=O)c2c(C(=O)c3ccc(CC)cc3)cnc3ccc(C)cc23)cc1 | ? | · | – | –
CC(=O)C[C@@H]1OC[C@H](Cc2ccccc2)N1S(=O)(=O)c1ccc(C)cc1 | – | · | – | –
COc1cc(/C=C/c2sc3ccccc3[n+]2CCCS(=O)(=O)[O-])ccc1O | – | – | 10µM | ·
CC(C)CN(CCNC(=O)c1cc(-c2cccs2)nc2ccccc12)CC(C)C | – | – | – | –
Cc1nn(-c2ccccc2)c2sc(C(=O)OCc3nnc(-c4ccccc4)o3)cc12 | – | – | – | 14µM
CCOC(=O)C1(CC2CC2)CCN(C(=O)c2cc(C3CC3)nc3ccccc23)CC1 | 10µM | – | – | ·
Cc1cccn2c(=O)c3cc(C(=O)N(Cc4ccccc4)C(C)C)sc3nc12 | – | · | – | –
COC(=O)c1cc(CSC(=N)N)ccc1OCCC(C)C | 10µM | – | ? | ·
CCOc1ccc2nc(NC(=O)c3cc(=O)c4cc(C)cc(C)c4o3)sc2c1 | – | · | – | –
COc1ccc2cc(/C=N/NC(=O)c3ccc(CN(c4cccc(Cl)c4Cl)S(C)(=O)=O)cc3)c(Cl)nc2c1 | – | – | – | 17.8µM
SMILES | GLP1R inv ag | GLP-1R agonist | GLP1R cytotox | ClpP mod
COC(=O)c1c(NC(=O)c2cc3nc(-c4ccc(OC)cc4)cc(C(F)(F)F)n3n2)sc2c1CCCC2 | – | · | – | 28µM
COc1ccc(Cl)cc1NC(=O)CN(C)C(=O)c1cc2c(F)cccc2s1 | ? | – | – | –
Cc1ccc(Cl)cc1N1CCN(C(=O)c2cnc(N3CCOCC3)c3ccccc23)CC1 | ? | · | – | 32µM
O=C(c1ccc2c(c1)N(Cc1cccc(Cl)c1)C(=O)c1ccccc1S2=O)N1CCC(Cc2ccccc2)CC1 (centres undefined) | – | · | – | –
CN(CC(=O)Nc1cccc(S(=O)(=O)N2CCCC2)c1)Cc1ccccc1 | ? | – | – | 25µM
Fc1ccc(C(c2nnnn2CCc2ccccc2)N2CCCc3ccccc32)cc1 (centres undefined) | 2.8µM | – | – | –
COc1ccc(-c2c(C#N)c(SCC(=O)Nc3ccc(C)c(C)c3)nc(C)c2C(=O)Nc2ccc(Cl)cc2)cc1 | ? | · | – | –
CN(C)S(=O)(=O)c1cccc(NC(=O)c2cc(-c3cccs3)nc3ccccc23)c1 | ? | – | – | 15.8µM
